Assay [1] in a line: Viability qHTS for spleen associated tyrosine kinase inhibitor (SYKi) naive MV4-11 cells (AID 1963823). Note: nearly all actives have a fitted effect of over 40% in size. In short, it runs like this:
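Seeding of 500 SYKi-naive MV4-11 cells per well onto pre-dispensed compounds preceded a 72 hr incubation at 37 C. Luminescent CellTiter-Glo signal, read after 10 min at room temperature, reflected viable cells.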

The nature of assay [2]: Viability qHTS for spleen associated tyrosine kinase inhibitor (SYKi) drug resistant MV4-11 cells (AID 1963824). Note: nearly all actives have a fitted effect of over 35% in size. In short, it runs like this: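 SYK-inhibitor-resistant MV4-11 AML cells were seeded at 500 per well onto compound and cultured 72 hours (37 °C, 5% CO2). CellTiter-Glo was then added, and after 10 min at room temperature, luminescence gave viability.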
Assay [3] in a line: Quantitative highthroughput screen to assess conditional lethalithy of NOMO1 cells grown in RPMI1640 with untreated serum (RPMI+s) (AID 1963876).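 For Viability: 100% = DMSO wells and 0% = empty wells without cells.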 Note: nearly all actives have a fitted effect of over 35% in size. In short, it runs like this: (§1)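 Each medium arm—HPLM with 10% dialyzed FBS, or RPMI1640 with 5 mM glucose and 10% untreated or dialyzed FBS—was screened against an 11-point, 3-fold compound titration for 48 h at 37 °C, with CellTiter-Glo luminescence as endpoint.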

The nature of assay [4]: Quantitative highthroughput screen to assess conditional lethalithy of NOMO1 cells grown in RPMI1640 with dialyzed fetal bovine serum (RPMI+ds) (AID 1963877).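 For Viability: series mostly up to about 46 µM; 100% = DMSO control wells and 0% = empty wells.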 Note: nearly all actives have a fitted effect of over 30% in size. In short, it runs like this: as §1
Assay [5] is described as follows: Quantitative highthroughput screen to assess conditional lethalithy of NOMO1 cells grown in Human Plasma-Like Medium with dialyzed fetal bovine serum (HPLM+ds) (AID 1963878).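 For Viability: 100% = DMSO wells and 0% = empty wells on each plate.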 Note: nearly all actives have a fitted effect of over 35% in size. The gist of the method:
as §1

Assay [6] in a line: Quantitative highthroughput screen to assess conditional lethalithy of P12 Ichikawa cells grown in Human Plasma-Like Medium with dialyzed fetal bovine serum (HPLM+ds) (AID 1963879). For Viability: series mostly up to about 46 µM. Note: nearly all actives have a fitted effect of over 35% in size. The note with it: Potency: viability. In short, it runs like this:
as §1

Assay [7] is described as follows: Quantitative highthroughput screen to assess conditional lethalithy of P12 Ichikawa cells grown in RPMI1640 with dialyzed fetal bovine serum (RPMI+ds) (AID 1963880).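 For Viability: 100% = DMSO wells and 0% = empty wells on each plate.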 Note: nearly all actives have a fitted effect of over 35% in size. The note with it: Potency: P12-Ichikawa viability. In short, it runs like this:
as §1

A short description of assay [8]: Quantitative highthroughput screen to assess conditional lethalithy of P12 Ichikawa cells grown in RPMI1640 with untreated serum (RPMI+s) (AID 1963881).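 For Viability: series mostly up to about 46 µM; 100% = DMSO wells and 0% = empty wells without cells.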 Note: nearly all actives have a fitted effect of over 35% in size. The note with it: Potency: viability. The gist of the method: as §1
A short description of assay [9]: Quantitative highthroughput screen to assess conditional lethalithy of SEM cells grown in RPMI1640 with unreated serum (RPMI+s) (AID 1963883).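 For Viability: 100% = DMSO wells and 0% = empty wells without cells.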 Note: nearly all actives have a fitted effect of over 35% in size. The gist of the method:
as §1

Assay [10] is described as follows: Quantitative highthroughput screen to assess conditional lethalithy of SEM cells grown in RPMI1640 with dialyzed fetal bovine serum (RPMI+ds) (AID 1963884).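 For Viability: series mostly up to about 46 µM; 100% = DMSO control wells and 0% = empty wells without cells.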 Note: nearly all actives have a fitted effect of over 35% in size. In short, it runs like this:
as §1

Assay [11] can be described thus: Cellular viability qHTS for adrenocortical cancer (ACC) cell line SW-13 (AID 1963989).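 For activity (max response): cells grown in serum-free medium with ITS supplement; % is set by controls: 0 for no effect and ±100 for the full control effect.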 Note: nearly all actives have a fitted effect of over 65% in size. The note with it: SW-13 ACC cells viability, CellTiter-Glo, 48 h; activity (max response): hits give low values. The gist of the method:
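SW-13 cells in ITS-supplemented serum-free DMEM were plated overnight, then exposed for 48 h at 37C to compound titrations (up to 46 uM final). Viability was read by CellTiter-Glo luminescence; four-parameter logistic fits gave IC50 and efficacy.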

A short description of assay [12]: Cellular viability qHTS for adrenocortical cancer (ACC) cell line NCI-H295R (AID 1963990). Note: nearly all actives have a fitted effect of over 60% in size. The gist of the method:
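Luminescent ATP read-out (CellTiter-Glo, 20 min RT) after 48 h drug exposure of NCI-H295R cells; a titration up to 46 uM final. Data normalized to doxorubicin (100% inhibition) and DMSO (0%); 4-parameter fit gives IC50, max response.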

Assay [13] is described as follows: Quantitative highthroughput screen to assess conditional lethalithy of SEM cells grown in Human Plasma-Like Medium with dialyzed fetal bovine serum (HPLM+ds) (AID 1963882). Note: nearly all actives have a fitted effect of over 35% in size. The gist of the method: as §1

Where “and” joins values, the source holds several entries; their conditions need not be identical. Equal values may be shown once. Inconclusive results are not listed. A number with no mark means an inactive call. Calls of active or inactive are those of the source. Calls come from the whole dose curve; as a rule, active = well fitted curve in the direction sought with a large enough effect; inconclusive = small, poorly fitted or top-dose-only effect, or another doubt; inactive = no such curve, though single readings can be large; an effect the other way counts as inactive or inconclusive.
Potency is the fitted concentration of half-maximal effect.

Turning to `CC(C)C[C@H](NC(=O)[C@@H](NC(=O)c1cccc(-c2ccccc2)n1)[C@@H](C)O)B(O)O`, the Potency in assay [1] was 14.6 nM (active) and 25.7 nM (active); in assay [2], 20.4 nM (active); in assay [3] it was 74.3 nM (active); in assay [4], 105 nM (active); in assay [5] it was 66.2 nM (active); in assay [6], 52.6 nM (active). Besides, the Potency in [7] is 59 nM (active); in assay [8], 37.2 nM (active); in assay [9], 13.2 nM (active); in [10], 14.8 nM (active); in [11], 285 nM (active); in assay [12], 180 nM (active).

In the case of `COC(=O)N1CC2(CC2)C[C@H](C(=O)NO)[C@H]1C(=O)N1CCN(c2ccccc2)CC1`, the Potency entry in assay [1], in assay [2] and in [12] was “inactive” in each case. In addition, the Potency in assay [3] was 524 nM (active); in assay [4], 3310 nM (active); in [5], 295 nM (active); in [6], 331 nM (active); in [7], 1050 nM (active); in assay [8] it was 2340 nM (active). Moreover, the Potency was 1170 nM (active) in assay [13] and 660 nM (active) in assay [10].

`CCCOc1ccc(C(=O)OCCN(CC)CC)cc1N`: the Potency entry in assay [1], in assay [2], in assay [3], in assay [4], in assay [5] and in [6] was “inactive” each time. For the same compound, the Potency entry in assay [7], in [8], in assay [9], in [10] and in assay [12] was “inactive” each time. In addition, the activity (max response) in assay [11] was -2.3% and -19.7%.

On to `O=C(CCCCCCC(=O)Nc1ccccc1)NO`, for which the Potency is 1.64 µM (active) and 1.48 µM (active) in [1]; 1.3 µM (active) and 1.18 µM (active) in [2]; 14800 nM (active) in [3]; 16600 nM (active) in assay [4]; 10500 nM (active) in [5]; 4180 nM (active) in assay [6]. Further, the Potency in assay [7] is 3320 nM (active); in assay [8], 3320 nM (active); in [9], 3720 nM (active); in assay [10], 3320 nM (active); in assay [12], 820 nM (active) and 1 µM (active).

These data come from PubChem BioAssay (NCATS).
